Hits are enriched below; roughly 4.8% of the tested compounds scored in any of these assays.
ssDAF-12 act = S. stercoralis DAF-12 nuclear receptor activators, primary screen, cell-based, luminescence, HEK293, GRIP1 co-expression, lit1-tk-luc | HEK293 ssDAF-12/GRIP1 lit1-tk-luc reporter; % of 3 µM dafachronic acid response | activation, % at 6.8 µM | 1% of 370,000 active;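 active means activation above the mean over all tested compounds plus 3 SD, cut at about 0.9% in these data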;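 further: 0% = DMSO-only wells and 100% = 3 µM delta7-dafachronic acid wells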
DAX1 inh-1 = DAX1 (NR0B1) inhibitors on StAR promoter, primary screen, cell-based, luminescence, SF-1 (NR5A1), full-length DAX-1. inhibition, % at 6.8 µM. 1.1% of 370,000 active. HEK293T StAR-luciferase reporter, SF-1/DAX-1 repression relief;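 active means inhibition above the mean over all tested compounds plus 3 SD, cut at about 3.6% in these data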;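 further: 0% = DAX-1 cells with DMSO and 100% = cells lacking DAX-1 with DMSO; higher inhibition means more luminescence from relief of DAX-1 repression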
NR1D1 modulator = modulators of Rev-erb alpha DNA binding, primary screen, biochemical, FITC-DNA, fluorescence polarization, uHTS; Nuclear receptor subfamily 1 group D member 1 (Homo sapiens), P20393; Rev-erbα–FITC-DNA binding, 90 min; activity, % at 10 µM; 0.79% of 370,000 active;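 active means activity above about 14%, limit read from the data; passing the limit was not always enough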;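 further: 0% = DMSO wells with 35 nM protein and 100% = DMSO wells with 750 nM protein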
Target sequence (P20393 whole entry, looked up): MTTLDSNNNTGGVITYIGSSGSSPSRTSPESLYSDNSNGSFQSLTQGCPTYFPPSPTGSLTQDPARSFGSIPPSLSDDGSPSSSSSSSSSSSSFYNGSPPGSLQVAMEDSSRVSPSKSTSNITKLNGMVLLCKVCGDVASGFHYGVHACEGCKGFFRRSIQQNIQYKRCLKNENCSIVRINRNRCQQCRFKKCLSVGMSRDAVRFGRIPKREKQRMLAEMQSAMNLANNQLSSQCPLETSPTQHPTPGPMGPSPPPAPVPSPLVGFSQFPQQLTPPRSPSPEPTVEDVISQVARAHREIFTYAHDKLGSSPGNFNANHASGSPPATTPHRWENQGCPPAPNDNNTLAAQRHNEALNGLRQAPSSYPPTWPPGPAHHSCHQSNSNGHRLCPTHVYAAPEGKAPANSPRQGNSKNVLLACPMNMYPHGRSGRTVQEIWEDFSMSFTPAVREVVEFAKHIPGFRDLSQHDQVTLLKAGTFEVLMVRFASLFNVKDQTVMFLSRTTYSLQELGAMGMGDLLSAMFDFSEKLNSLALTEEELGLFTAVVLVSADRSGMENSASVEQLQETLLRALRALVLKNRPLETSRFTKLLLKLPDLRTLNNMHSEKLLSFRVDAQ
DAX1 inh-2 = DAX1 (NR0B1) inhibitors, primary screen, cell-based, HEK293, Gal4-DAX1, luciferase luminescence; Nuclear receptor subfamily 0 group B member 1 (Homo sapiens), P51843; HEK293 Gal4-DAX1 luciferase reporter; inhibition, % at 6.75 µM; 0.99% of 340,000 active;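 active means inhibition above the mean over all tested compounds plus 3 SD, cut at about 4.2% in these data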;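 further: 0% = DAX1-transfected cells with DMSO and 100% = empty-vector control cells with DMSO; inhibition shows as a rise in luminescence from relieved DAX1 repression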
hgDAF-12 ag = H. glycines DAF-12 receptor agonists, primary screen, cell-based, luminescence, HEK293, GAL4 fusion, UAS-luciferase; Nuclear hormone receptor DAF-12 (Heterodera glycines), GAL4 fusion; HEK293 GAL4-hgDAF12 UAS-luciferase reporter, agonist luminescence; normalized to butyrate control; activation, % at 6.8 µM; 1.8% of 370,000 active; AID 687014, 2013;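 active means activation above a cutoff set at the mean of all screened compounds plus 3 SD, cut at about 10% in these data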;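 further: 0% = DMSO wells and 100% = sodium butyrate wells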
hcDAF12 agonist = H. contortus DAF-12 nuclear receptor activators, primary screen, cell-based, luminescence, HEK293, lit1-tk-luc reporter; HEK293 hcDAF-12 lit1-tk-luc reporter; 0% DMSO, 100% Δ7-dafachronic acid; activation, % at 6.8 µM; 1.4% of 370,000 active;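 active means activation above the mean of all tested compounds plus 3 SD, cut at about 5.5% in these data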;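 further: 100% = response to 3 µM Δ7-dafachronic acid high control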
LXRb hcDAF ctr = LXR agonists, Gal4 luciferase reporter, confirmation, counter-screen for hcDAF-12 agonist project, cell-based, luminescence, HEK293, H. contortus campaign | shares compounds with hcDAF12 agonist | HEK293 Gal4-LXR tk-luc reporter, 24 h; normalized: DMSO 0%, positive control 100% | activation, % at 6.8 µM | 3,400 tested, under 10 active | AID 743027, 2013;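 active means mean percent activation of the reporter above a cutoff set as the average over tested compounds plus their standard deviation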
hcDAF12 conf = H. contortus DAF-12 receptor agonists, confirmation, cell-based, luminescence, HEK293, lit1-tk-luc, triplicate; 61% of 3,400 active; activation, % at 6.8 µM; shares compounds with hcDAF12 agonist; AID 743032, 2013; HEK293 hcDAF-12 lit1-tk-luc reporter; % of Δ7-dafachronic acid response;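 active means mean activation across triplicate tests above the threshold derived from the earlier primary screen, cut at about 5.5% in these data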;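 further: 0% = DMSO only wells and 100% = 3 µM Δ7-dafachronic acid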
hgDAF12 conf = H. glycines DAF-12 receptor agonists, confirmation, cell-based, luminescence, HEK293, GAL4-LBD fusion; shares compounds with hgDAF-12 ag; HEK293 GAL4-hgDAF12 luciferase reporter, agonist mode; percent of butyrate response; activation, % at 6.8 µM; 80% of 3,300 active; AID 743050, 2013;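 active means mean activation over triplicate wells above the hit cutoff derived from the earlier primary screen, cut at about 11% in these data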;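 further: 0% = DMSO low control and 100% = 2 mM sodium butyrate high control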
LXR ag 2 = LXR agonists, Gal4 luciferase reporter, confirmation, counter-screen for hgDAF-12 agonist project, cell-based, luminescence, HEK293, H. glycines campaign. AID 743051, 2013. 3,300 tested, under 10 active. shares compounds with hgDAF-12 ag. 24 h. activation, % at 6.8 µM;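 active means mean activation of the triplicate above a set limit carried over from the primary screen, none filed active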
The depositor's hits bear a star; · = not tested or not shown; ! = a repeat was not active.

SMILES	ssDAF-12 act	DAX1 inh-1	NR1D1 modulator	DAX1 inh-2	hgDAF-12 ag	hcDAF12 agonist	LXRb hcDAF ctr	hcDAF12 conf	hgDAF12 conf	LXR ag 2
COc1cc2ccccc2cc1C(=O)Nc1ccc(N2CCN(C(=O)C(C)C)CC2)cc1	-1.4	-1.1	-1.5	-0.3	2.0	-0.9	·	·	·	·
CSc1ccccc1-c1nnc(-c2ccc(C)cc2)o1	1.7*	3.4	-5.2	2.1	14.5*	10.3*	0.9	8.8*	15.0*	0.5
Clc1cccc(-c2nnc(-c3ccccc3)o2)c1	1.9*	2.4	1.9	1.2	15.8*	14.3*	1.5	11.4*	22.8*	1.1
c1ccc(-n2ncc3c(NCCN4CCOCC4)ncnc32)cc1	-0.5	1.0	-0.1	3.3	6.1	2.6	·	·	·	·
Cc1c(NC(=O)C2CCCN2S(=O)(=O)c2cccc3nsnc23)cccc1C(=O)O (stereo not given)	-0.1	-0.1	-1.9	-0.5	-1.3	-0.1	·	·	·	·
COC(=O)c1sc2ncccc2c1OCc1c(Cl)cccc1Cl	-1.1	0.0	-0.3	0.5	0.5	-0.5	·	·	·	·
CC1=CC(C)=Nc2ccc(C)cc2N1	0.2	4.1*	0.5	2.5	15.7*	5.6*	0.0	2.6	11.6*!	0.7
COc1ccc2nc(SCC(C)=O)c(C#N)cc2c1	2.5*	3.9*	15.3	5.9*	18.9*	11.7*	2.1	10.9*	24.7*	1.4
COc1ccc(-c2csc(Nc3cccc(C)n3)n2)cc1C	-0.2	1.5	2.2	2.2	14.0*	6.7*	1.3	6.0*	16.6*	0.6
Nn1c(SCC(=O)Nc2cccc3ccccc23)nnc1-c1cc(-c2ccccc2)n[nH]1	-0.9	-2.9	-1.7	·	-1.2	-2.2	·	·	·	·
O=C(NN/C(=N/S(=O)(=O)c1ccc(Cl)cc1)c1ccccc1)c1cccc(Cl)c1	1.2*	1.5	-0.6	1.3	16.3*	8.8*	1.2	7.6*	17.6*	0.9
CCOc1ccc(/C=N/n2c(-c3n[nH]c4c3CCC4)n[nH]c2=S)cc1	-0.9	-1.0	11.2	·	7.3	-1.7	·	·	·	·
O=C(NCc1cccc2ccccc12)Nc1ccccc1	-1.1	-0.4	-6.4	-0.1	6.0	-1.6	·	·	·	·
Cc1cc(NC(=O)Nc2ccccc2F)ccc1Br	0.6	3.5	-1.3	2.9	20.9*	7.1*	1.3	6.3*	17.7*	1.1
COc1ccc(C(=O)N/N=C(\C)CC(=O)Nc2ccc3ccccc3c2)c(OC)c1	-0.4	2.9	1.4	1.1	4.2	1.0	·	·	·	·
COc1ccccc1-c1noc(-c2cccs2)n1	0.7	1.5	-2.2	1.6	19.3*	8.7*	0.7	5.1	22.8*	0.9
N/C(=N\OC(=O)c1cc(Cl)ccc1Cl)c1ccccn1	2.2*	2.9	8.4	-0.9	18.1*	17.2*	1.8	15.9*	21.1*	1.0
O=C(Nc1ccc2c(c1)OCO2)c1ccccc1	0.5	2.0	-3.6	1.3	16.1*	9.3*	1.0	4.3	17.5*	0.6
C=CCOC(=O)N[C@H](c1ccc(-c2ccccc2)cc1)[C@H](C)/C=C/CC(=O)OC	-1.8	-0.6	-1.7	·	1.6	-1.5	·	·	·	·
Cn1c(CNc2ccc(Br)cc2)nc2ccccc21	1.4*	2.7	1.1	4.7*	14.2*	11.5*	1.2	10.8*	18.1*	0.8
CN(C)c1ccc(/C=C/c2nc3ccccc3c(=O)[nH]2)cc1	0.6	2.6	0.8	3.2	18.5*	6.6*	1.6	8.1*	5.3	1.1
COc1ccc(CC(=O)N(Cc2ccccc2)c2ccccc2C(=O)Nc2cc(OC)ccc2OC)cc1	-1.3	0.2	8.4	·	-1.0	-2.8	·	·	·	·
COc1ccccc1C(=O)N1CCC2CCN(C(=O)OC(C)(C)C)C2C1 (stereo not given)	-0.3	-2.0	-4.2	·	1.7	-0.8	·	·	·	·
O=C(NC(=S)Nc1ccc2c(c1)OCO2)c1ccccc1	0.7	1.6	2.1	3.5	14.7*	8.7*	1.7	6.1*	19.8*	1.1
COC(=O)c1ccc2nc(-c3ccc(C)cc3)c(Cc3cccc(Cl)c3)n2c1	0.2	-0.1	-1.6	·	1.4	1.0	·	·	·	·
SMILES	ssDAF-12 act	DAX1 inh-1	NR1D1 modulator	DAX1 inh-2	hgDAF-12 ag	hcDAF12 agonist	LXRb hcDAF ctr	hcDAF12 conf	hgDAF12 conf	LXR ag 2
COC(=O)/C(=C\C(=O)c1ccccc1)Nc1ccc(OC)cc1	-0.1	1.0	-8.0	2.1	3.4	2.4	·	·	·	·
COc1ccc(Nc2nccc(-c3cccc(N)c3)n2)cc1	0.8	2.4	4.0	2.1	34.1*	12.9*	1.9	8.7*	21.3*	1.2
COc1cccc(CN(C)C(=O)[C@@H](Cc2ccccc2)NC(=O)[C@H]2O[C@@H](n3ccc(=O)[nH]c3=O)[C@H](O)[C@@H]2O)c1	-1.2	0.0	-2.2	·	0.8	-0.3	·	·	·	·
CCc1ccc(C2=NN(S(C)(=O)=O)C(c3cccs3)C2)cc1 (stereo not given)	2.6*	2.7	0.2	1.2	14.8*	11.7*	1.3	6.1*	23.0*	1.1
Cc1cccc(C(=O)n2c(=S)nc3cc(C)ccn32)c1	0.7	3.7*	-4.4	4.6*	15.7*	6.6*	1.1	6.6*	13.3*	1.3
Cn1c(NC(=O)CCc2ccccc2)cc(=O)n(C)c1=O	1.6*	4.1*	-8.3	0.6	14.1*	9.4*	0.8	7.5*	12.8*	0.5
